High-throughput results deposited in PubChem BioAssay by National Center for Advancing Translational Sciences (NCATS).
This is a sample that favours compounds with a hit; in the whole collection about 15% have one here.
Sm TGR block – qHTS Assay for the Inhibitors of Schistosoma Mansoni Peroxiredoxins; purified TGR, DTNB reduction, TNB absorbance 405 nm; Potency, µM (doses to about 114 µM), for inactives: top-dose activity change, negative = inhibition, actives largely listed as inhibitors; 360,000 tested, 3% active; AID 485364, 2010; also: potency is read from the fitted curve at half-maximal effect; % is scaled to controls: 0 for no effect and ±100 for the full control effect; nearly all actives have a fitted effect of over 60% in size
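Kinetic colorimetric format: TGR-catalysed, NADPH-driven DTNB reduction monitored via TNB absorbance. Enzyme dispensed at 20 nM; compound exposure 15 min at room temperature before reaction start.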
Pf growth 48h – Primary qHTS for delayed death inhibitors of the malarial parasite plastid, 48 hour incubation. 310,000 tested, 5.9% active. P. falciparum luciferase growth in erythrocytes, 48 h. AID 504832, 2011. Potency, µM (series often up to 28.7 µM), inactives show top-dose activity change, negative = inhibition, usual class: inhibitors; also: potency is read from the fitted curve at half-maximal effect; % is scaled to controls: 0 for no effect and ±100 for the full control effect
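Luciferase-expressing parasites in RBCs, 2% Hct / 0.1% parasitemia final; RPMI 1640 + 0.5% Albumax; 37 C, 5% CO2, one generation; luminescence read-out, lower signal = inhibition.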
HCMV antiviral – qHTS Assay for inhibitors of the human cytomegalovirus (HCMV); HFF cells, HCMV-luciferase reporter, 72 h; active compounds read low; activity change, negative = inhibition, % at 57.5 µM; 410,000 tested, 4.5% active; in the data active = activity change below about -60%; inconclusive = no clear call, values can overlap the other calls; inactive = above about -39%; also: % is scaled to controls: 0 for no effect and ±100 for the full control effect
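Screen run at 2 compound doses on HFFs infected with reporter HCMV, MOI 1 PFU/cell. Luciferase activity from cell lysates at 72 h post infection gave inhibition relative to buffer-only and Salinomycin wells.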
HCV inhibitor – qHTS Assay for Inhibitors of Hepatitis C Virus (HCV). Huh7.5.1 HCVcc-Cre infection, luciferase reporter, 44 h. Potency, µM (highest dose often 41.8 µM), for inactives: at the top dose activity change, negative = inhibition, hits mostly inhibitors. 340,000 tested, 3.4% active; also: potency is read from the fitted curve at half-maximal effect; % is scaled to controls: 0 for no effect and ±100 for the full control effect
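Whole-lifecycle infectious HCVcc-Cre system; cells 1,000/well, compound then virus (~0.5 moi) added 4 h after plating, 44 h culture. Luciferase read 15 sec following 15 min substrate incubation, room temp.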
Pf growth 96h – Primary qHTS for delayed death inhibitors of the malarial parasite plastid, 96 hour incubation; P. falciparum luciferase reporter growth, 96 h; Potency, µM (titrated, usually from 28.7 µM), inactives show at the highest dose activity change, negative = inhibition, most hits filed as inhibitors; 320,000 tested, 6.9% active; also: potency is read from the fitted curve at half-maximal effect; % is scaled to controls: 0 for no effect and ±100 for the full control effect
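Infected RBCs, 2% Hct / 0.05% parasitemia final; luciferase-reporter P. falciparum; cpd 96 h, 37 C, 5% CO2; luciferase detection reagent; luminescence.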
SARS PLP yeast – qHTS of Yeast-based Assay for SARS-CoV PLP; S. cerevisiae expressing SARS-CoV PLpro, growth rescue; Potency, µM (doses to about 32.9 µM), without a hit: top-dose activity, positive = growth rescue, usual class: activators; 330,000 tested, 0.19% active; AID 485353, 2010; calls by dose curve; also: potency is read from the fitted curve at half-maximal effect; 0% is about no effect; nearly all actives have a fitted effect of over 55% in size
* = called active by the depositor; [ ] = dose if it differs, or a comment. Unless noted, calls follow the shape of the dose curve; as a rule, active = well fitted curve in the direction sought with a large enough effect; inconclusive = small, poorly fitted or top-dose-only effect, or another doubt; inactive = no such curve, though single readings can be large; an effect the other way counts as inactive or inconclusive.

For CCCN(CC(=O)Nc1ccccc1C)C(=O)c1ccc(-c2ccc([N+](=O)[O-])cc2)o1 the results were Sm TGR block 6.31µM*, Pf growth 48h inconclusive, HCMV antiviral -33.0, HCV inhibitor inconclusive, Pf growth 96h inconclusive and SARS PLP yeast -7.7%.
For CN1c2ccccc2C(C)(C)C12CC(c1cccc(S(=O)(=O)N3CCCC3)c1)=NO2 (stereo not given) the results were Sm TGR block -5.9%, Pf growth 48h 10.4µM*, HCMV antiviral -71.8*, HCV inhibitor inconclusive, Pf growth 96h inconclusive and SARS PLP yeast -19.7%.
For Cc1ccccc1CN(c1ccc(C(=O)NCc2ccccn2)cc1)S(C)(=O)=O the results were Pf growth 48h 1.1%, HCMV antiviral -38.0, HCV inhibitor 15.2%, Pf growth 96h 20.1% and SARS PLP yeast 1.0%.
`Cc1ccc(NC(=O)C(C)OC(=O)c2cc(=O)[nH]c3ccccc23)cc1S(=O)(=O)N1CCOCC1` (stereo not given) gave HCMV antiviral 6.8 and HCV inhibitor inconclusive.
`O=C(Nc1ccc(Cl)c(Cl)c1)OCc1cccnc1` gave Sm TGR block -13.4%, Pf growth 48h -81.8%, HCMV antiviral -11.9, HCV inhibitor 22.4µM*, Pf growth 96h inconclusive and SARS PLP yeast -32.7%.
For CCOC(=O)c1c(NC(=O)c2cccs2)sc(CC)c1-c1cccs1 the results were Sm TGR block -1.2%, HCMV antiviral -34.5, Pf growth 96h 10.4µM* and SARS PLP yeast 4.1%.
COc1ccc(NC(=S)N2CCCN(Cc3cccc(Cl)c3)C2)cc1 was read as Sm TGR block 3.7%, Pf growth 48h inconclusive, HCMV antiviral 0.0, HCV inhibitor -24.0%, Pf growth 96h -11.7% and SARS PLP yeast -0.6%.
C/C(=N/NC(=O)c1ccncc1)c1cc2ccc(O)cc2oc1=O was read as Sm TGR block -12.5%, Pf growth 48h 18.8%, HCMV antiviral inconclusive, HCV inhibitor 13.6%, Pf growth 96h inconclusive and SARS PLP yeast inconclusive.
`Cc1ccc(S(=O)(=O)N2CCC(=O)N(C(COCc3cccc(C(F)(F)F)c3)C(C)C)CC2)cc1` (stereo not given) gave Sm TGR block -15.0%, Pf growth 48h inconclusive, HCV inhibitor -2.9%[8.37 µM], Pf growth 96h 10.4µM* and SARS PLP yeast -9.1%.
Screening CCN(CC)CCOC(=O)c1c(C)oc2ccc(OC)cc12 returned Sm TGR block 0.1%, Pf growth 48h 13.0%, HCMV antiviral -65.6*, HCV inhibitor -16.2%, Pf growth 96h -24.3% and SARS PLP yeast -0.1%.
`O=C(Nc1cccc(C(F)(F)F)c1)c1cncs1` gave Sm TGR block -10.0%, Pf growth 48h -3.6%, HCMV antiviral -37.1, HCV inhibitor -7.6%, Pf growth 96h -1.0% and SARS PLP yeast -4.2%.
O=C(Nc1ccccc1)C1=C[C@@H](c2coc3ccccc3c2=O)C[C@@H](OCCCCO)O1 was read as Sm TGR block -21.0%, Pf growth 48h inconclusive, HCMV antiviral -14.8, HCV inhibitor 12.8%, Pf growth 96h inconclusive and SARS PLP yeast 0.5%.
CC(NC(=S)NC1CCCCC1)c1ccc(C(C)(C)C)cc1 (stereo not given) was read as Sm TGR block -24.0%, Pf growth 48h 5.86µM*, HCMV antiviral -97.2*, HCV inhibitor inconclusive, Pf growth 96h -6.6% and SARS PLP yeast -7.8%.
Screening O=C(Nc1ccc2oc(-c3ccccc3F)nc2c1)c1ccccc1Cl returned Sm TGR block -8.1% and HCMV antiviral 68.9.
Screening CCN(CC)c1ccc2cc(C(=O)NCc3ccc(F)cc3)c(=N)oc2c1 returned Sm TGR block -16.8%, Pf growth 48h inconclusive, HCMV antiviral -6.6, Pf growth 96h 1.65µM* and SARS PLP yeast -0.2%.
For N=c1n(CCN2CCCCC2)c2ccccc2n1CC(=O)c1cccc([N+](=O)[O-])c1 the results were Sm TGR block -3.6%, Pf growth 48h 1.85µM*, HCMV antiviral -22.3, HCV inhibitor inconclusive and Pf growth 96h inconclusive.
For COc1ccc(C)cc1Nc1n[n+](-c2ccccc2)c(-c2ccc(OC)c(OC)c2OC)s1 the results were Sm TGR block -0.1%, Pf growth 48h inconclusive, HCMV antiviral inconclusive, HCV inhibitor 9.9%[8.37 µM], Pf growth 96h 1.04µM* and SARS PLP yeast 2.4%.
COc1ccc(-c2ccc(C(C)=O)cc2)cc1[C@H]1[C@H]2C=CC[C@@H](C)[C@@H]2C(=O)N1Cc1ccccc1 was read as Sm TGR block inconclusive, Pf growth 48h inconclusive, HCMV antiviral -90.0*, HCV inhibitor inconclusive, Pf growth 96h inconclusive and SARS PLP yeast 0.5%.
For CC1CCc2ccccc2N1C(=O)c1cccs1 (stereo not given) the results were Sm TGR block 13.0%, Pf growth 48h -22.8%, HCMV antiviral -17.6, HCV inhibitor -5.4%, Pf growth 96h -5.6% and SARS PLP yeast -3.3%.
Screening CCC(C)(C)n1nnnc1C(c1cc2ccc(C)cc2[nH]c1=O)N(Cc1cccnc1)Cc1ccco1 (stereo not given) returned Sm TGR block inconclusive, Pf growth 48h 11.7µM*, HCMV antiviral 50.5, HCV inhibitor -17.1%, Pf growth 96h 43.2% and SARS PLP yeast -2.7%.
Cc1ccc(S(=O)(=O)Cc2ccccc2Cl)cc1 was read as Sm TGR block -8.0%, Pf growth 48h -5.2%, HCMV antiviral -25.0, HCV inhibitor -24.1%, Pf growth 96h inconclusive and SARS PLP yeast 8.6%.
